Assay results published in PubChem BioAssay (EPA / NIEHS).
Inconclusive results are not listed. Activity calls are given as the source filed them. The calls were made as follows: active = hit-call score of the fitted dose curve at least 0.9, where 1 is the maximum; inconclusive = response in the unintended direction; inactive = score below 0.9.

Experiments:
[1] = target: zebrafish Estrogen Receptor (ER1), esr1 (gene 259252) (UniProt P57717); assay: ATG_zfER1_XSP2: Attagene TRANS-FACTORIAL Multi-Species (XSP2) HepG2 Assay for zebrafish Estrogen Receptor (ER1) (AID 2283816)
Sequence of zebrafish Estrogen Receptor (ER1), esr1 (gene 259252) (P57717 whole entry, looked up, the tested form may be a part): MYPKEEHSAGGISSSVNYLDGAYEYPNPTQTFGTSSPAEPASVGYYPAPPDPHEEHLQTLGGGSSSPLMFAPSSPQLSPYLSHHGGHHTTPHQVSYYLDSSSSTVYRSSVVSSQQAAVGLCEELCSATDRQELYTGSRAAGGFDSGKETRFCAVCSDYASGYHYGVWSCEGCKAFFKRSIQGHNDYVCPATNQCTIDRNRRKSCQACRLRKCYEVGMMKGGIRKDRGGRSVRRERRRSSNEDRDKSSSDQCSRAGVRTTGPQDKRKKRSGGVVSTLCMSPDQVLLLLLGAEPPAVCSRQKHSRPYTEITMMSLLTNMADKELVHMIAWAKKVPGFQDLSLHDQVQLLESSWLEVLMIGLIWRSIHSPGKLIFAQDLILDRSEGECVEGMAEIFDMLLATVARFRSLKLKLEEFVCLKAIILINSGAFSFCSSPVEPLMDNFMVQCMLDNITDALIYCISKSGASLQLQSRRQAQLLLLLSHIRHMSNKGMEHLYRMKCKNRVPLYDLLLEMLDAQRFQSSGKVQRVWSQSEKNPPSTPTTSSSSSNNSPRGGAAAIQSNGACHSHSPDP
In short: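 HepG2 cells transiently transfected with a GAL4-UAS reporter and a chimeric zebrafish ER1-Gal4 construct, dosed 24 h. Reporter mRNA quantified by RT-PCR, labelling, HpaI digestion and capillary electrophoresis, relative to DMSO.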

[2] = target: chicken Estrogen Receptor (ERa), ESR1 (gene 396099) (UniProt P06212); assay: ATG_chERa_XSP2: Attagene TRANS-FACTORIAL Multi-Species (XSP2) HepG2 Assay for chicken Estrogen Receptor (ERa) (AID 2283817);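 also: actives raise reporter signal above DMSO so AC50 reflects ER activation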
Sequence of chicken Estrogen Receptor (ERa), ESR1 (gene 396099) (P06212 whole entry, looked up, the tested form may be a part): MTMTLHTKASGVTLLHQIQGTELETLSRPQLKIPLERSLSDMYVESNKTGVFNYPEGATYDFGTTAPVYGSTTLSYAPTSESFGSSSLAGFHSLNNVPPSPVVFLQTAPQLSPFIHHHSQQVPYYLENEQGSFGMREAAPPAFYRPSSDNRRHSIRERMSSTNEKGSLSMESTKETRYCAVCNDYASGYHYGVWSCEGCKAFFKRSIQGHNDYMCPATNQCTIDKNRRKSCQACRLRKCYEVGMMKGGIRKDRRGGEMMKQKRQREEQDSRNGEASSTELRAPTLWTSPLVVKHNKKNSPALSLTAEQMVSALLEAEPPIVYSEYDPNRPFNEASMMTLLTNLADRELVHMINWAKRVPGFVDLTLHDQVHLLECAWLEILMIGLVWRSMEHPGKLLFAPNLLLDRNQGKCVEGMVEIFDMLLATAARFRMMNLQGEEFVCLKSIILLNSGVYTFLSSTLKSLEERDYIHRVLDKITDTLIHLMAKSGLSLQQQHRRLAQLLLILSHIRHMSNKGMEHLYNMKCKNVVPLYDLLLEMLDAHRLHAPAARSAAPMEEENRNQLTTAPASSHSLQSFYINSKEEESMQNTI
In short: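 HepG2 cells transiently transfected with multiplexed GAL4-UAS reporter units expressing chimeric chicken ERa-Gal4; 24 h compound exposure. Reporter mRNA measured by RT-PCR with 6-FAM labelling, HpaI digestion and capillary electrophoresis; gain-of-signal fitted versus DMSO.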

[3] = tested on: zebrafish Estrogen Receptor (ER2a), gene 317734; assay: ATG_zfER2a_XSP2: Attagene TRANS-FACTORIAL Multi-Species (XSP2) HepG2 Assay for zebrafish Estrogen Receptor (ER2a) (AID 2283818);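 also: hits raise reporter mRNA so AC50 reflects activation of zebrafish ER2a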
In short: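 HepG2 cells transiently transfected with GAL4-UAS reporter units and chimeric zebrafish ER2a-Gal4, exposed 24 h; medium contains 3 nM 6-alpha-fluorotestosterone and 1.5 nM norgestrel. Reporter mRNA quantified by RT-PCR, HpaI digestion, capillary electrophoresis; gain versus DMSO.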

[4] = tested on: frog Estrogen Receptor (ER), gene 398734; assay: ATG_frER1_XSP2: Attagene TRANS-FACTORIAL Multi-Species (XSP2) HepG2 Assay for frog Estrogen Receptor (ER) (AID 2283821);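 also: hits raise reporter mRNA above DMSO baseline so potency means agonist or activator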
In short: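 HepG2, transient MRTU transfection, chimeric NR-GAL4/UAS reporters; 24 h compound exposure, 24-well. Readout: reporter mRNA via RT-PCR + capillary electrophoresis, fluorescence. Positive fit vs DMSO baseline.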

[5] = tested on: zebrafish Estrogen Receptor (ER2b), gene 317733; assay: ATG_zfER2b_XSP2: Attagene TRANS-FACTORIAL Multi-Species (XSP2) HepG2 Assay for zebrafish Estrogen Receptor (ER2b) (AID 2283823);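 also: fitted upward as reporter gain over DMSO so potency reflects activation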
Protocol: (§1) ATG_XSP2_multi-species_TRANS is a cell-based, multiplexed assay created by modifying the existing Attagene TRANS-FACTORIAL system to include a panel of nuclear receptors from some or all the following species: human (Homo sapiens), mouse (Mus musculus), frog (Xenopus laevis), zebrafish (Danio rerio), chicken (Gallus gallus), and turtle (Chrysemys picta). The ECOTOX-FACTORIAL format uses HepG2, a human liver cell line, with measurements taken at 24 hours after chemical dosing in a 24-well plate. Xsp2 included 3 nM 6-alpha-fluorotestosterone and 1.5 nM norgestrel to stimulate the androgen receptor.ATG_zfER2b_XSP2 is one of 29 assay components measured or calculated from the ATG_XSP2_multi-species_TRANS assay. It is designed to make measurements of mRNA induction, a form of inducible reporter, as detected with fluorescence intensity signals by Reverse transcription polymerase chain reaction (RT-PCR) and Capillary electrophoresis technology.The assay endpoint ATG_zfER2b_XSP2 was analyzed in the positive analysis fitting direction relative to DMSO as the negative control and baseline of activity. […] Furthermore, this assay endpoint can be referred to as a primary readout, because this assay has produced multiple assay endpoints where this one serves a reporter gene function. […]

[6] = tested on: frog Estrogen Receptor (ER2), gene 100174814; assay: ATG_frER2_XSP2: Attagene TRANS-FACTORIAL Multi-Species (XSP2) HepG2 Assay for frog Estrogen Receptor (ER2) (AID 2283828)
In short: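 Human liver HepG2, transient MRTU transfection (TRANS format, exogenous NR–Gal4). 24 h cpd exposure. Total RNA → RT → PCR → FAM label → HpaI cut → CE. Positive direction vs DMSO.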

[7] = target: GAL4 Transcription Factor (Internal Marker), GAL4 (gene 855828) (UniProt P04386); assay: ATG_GAL4_XSP2: Attagene TRANS-FACTORIAL Multi-Species (XSP2) HepG2 Assay for GAL4 Transcription Factor (Internal Marker) (AID 2283814);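 also: GAL4 reporter mRNA background control in MRTU transfected cells not a receptor target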
Sequence of GAL4 Transcription Factor (Internal Marker), GAL4 (gene 855828) (P04386 whole entry, looked up, the tested form may be a part): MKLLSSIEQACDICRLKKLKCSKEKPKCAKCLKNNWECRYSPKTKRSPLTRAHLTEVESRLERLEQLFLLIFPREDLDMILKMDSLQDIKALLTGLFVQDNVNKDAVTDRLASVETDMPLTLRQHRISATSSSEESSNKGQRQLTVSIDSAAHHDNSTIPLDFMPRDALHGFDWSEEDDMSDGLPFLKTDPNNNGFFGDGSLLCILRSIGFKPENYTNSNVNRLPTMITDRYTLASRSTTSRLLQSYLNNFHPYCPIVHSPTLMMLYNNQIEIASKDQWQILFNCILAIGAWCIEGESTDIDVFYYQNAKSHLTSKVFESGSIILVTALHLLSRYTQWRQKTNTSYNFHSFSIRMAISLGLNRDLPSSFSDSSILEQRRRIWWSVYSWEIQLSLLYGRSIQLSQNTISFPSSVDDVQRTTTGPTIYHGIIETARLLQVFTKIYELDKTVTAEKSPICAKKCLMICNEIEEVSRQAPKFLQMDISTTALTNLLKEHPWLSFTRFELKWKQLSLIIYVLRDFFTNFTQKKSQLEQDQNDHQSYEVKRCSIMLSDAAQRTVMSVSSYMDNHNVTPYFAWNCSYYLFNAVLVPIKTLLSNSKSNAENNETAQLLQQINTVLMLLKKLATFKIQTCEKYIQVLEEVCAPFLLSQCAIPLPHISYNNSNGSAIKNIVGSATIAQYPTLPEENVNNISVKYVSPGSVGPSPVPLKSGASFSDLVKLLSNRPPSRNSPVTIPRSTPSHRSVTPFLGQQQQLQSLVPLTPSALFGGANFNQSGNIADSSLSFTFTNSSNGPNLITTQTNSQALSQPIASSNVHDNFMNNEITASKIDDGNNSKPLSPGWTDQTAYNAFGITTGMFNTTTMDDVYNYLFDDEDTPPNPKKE
Protocol: as §1, with “receptor.ATG_GAL4_XSP2” for “receptor.ATG_zfER2b_XSP2”, “technology.This” for “technology.The”, “endpoint, ATG_GAL4_XSP2,” for “endpoint ATG_zfER2b_XSP2”, “secondary” for “primary”, “background control” for “reporter gene”

[8] = tested on: chicken Androgen Receptor (AR), gene 422165; assay: ATG_chAR_XSP2: Attagene TRANS-FACTORIAL Multi-Species (XSP2) HepG2 Assay for chicken Androgen Receptor (AR) (AID 2283819);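 also: hits raise reporter mRNA above DMSO so potency is for activation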
Protocol: as §1, with “receptor.ATG_chAR_XSP2” for “receptor.ATG_zfER2b_XSP2”, “ATG_chAR_XSP2” for “ATG_zfER2b_XSP2”

[9] = tested on: frog Androgen Receptor (AR), gene 399456; assay: ATG_frAR_XSP2: Attagene TRANS-FACTORIAL Multi-Species (XSP2) HepG2 Assay for frog Androgen Receptor (AR) (AID 2283824);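 also: actives raise reporter signal above DMSO so AC50 reflects agonist-like induction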
In short: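 HepG2 cells transiently transfected with GAL4-UAS reporter units and frog (Xenopus laevis) AR-Gal4 chimera; reporter mRNA measured 24 h after dosing by RT-PCR and capillary electrophoresis. Gain of signal fitted relative to DMSO baseline.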

[10] = target: Estrogen receptor (Homo sapiens) (UniProt P03372); assay: ATG_hERa_XSP2: Attagene TRANS-FACTORIAL Multi-Species (XSP2) HepG2 Assay for human Estrogen Receptor (ERa) (AID 2283827)
Sequence of Estrogen receptor (Homo sapiens) (P03372 whole entry, looked up, the tested form may be a part): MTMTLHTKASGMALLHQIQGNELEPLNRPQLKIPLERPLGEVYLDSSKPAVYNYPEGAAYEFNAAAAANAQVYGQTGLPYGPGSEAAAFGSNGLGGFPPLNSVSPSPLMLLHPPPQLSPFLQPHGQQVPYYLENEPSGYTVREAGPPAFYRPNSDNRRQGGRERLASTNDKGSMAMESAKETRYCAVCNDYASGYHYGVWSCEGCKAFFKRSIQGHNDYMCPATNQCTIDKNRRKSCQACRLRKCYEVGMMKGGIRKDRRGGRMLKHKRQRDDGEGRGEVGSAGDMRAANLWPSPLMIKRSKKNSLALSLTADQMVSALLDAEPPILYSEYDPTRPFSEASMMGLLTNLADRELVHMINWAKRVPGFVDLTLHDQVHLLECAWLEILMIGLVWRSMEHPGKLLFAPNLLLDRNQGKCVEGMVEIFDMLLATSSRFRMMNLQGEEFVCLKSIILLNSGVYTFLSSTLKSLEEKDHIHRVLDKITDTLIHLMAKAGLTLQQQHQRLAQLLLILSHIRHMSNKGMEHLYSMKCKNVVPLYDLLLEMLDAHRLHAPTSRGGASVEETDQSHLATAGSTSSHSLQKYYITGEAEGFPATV
In short: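 HepG2 cells transiently transfected with multiplexed GAL4-UAS reporters driven by chimeric receptor-Gal4 proteins, dosed 24 h with 3 nM 6-alpha-fluorotestosterone and 1.5 nM norgestrel present. Reporter mRNA by RT-PCR and capillary electrophoresis; gain-of-signal fit versus DMSO.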

Measured: AC50

C[C@]12CC[C@H]3C(=CCc4cc(O)ccc43)[C@@H]1CCC2=O
active: [1] 0.086 µM | [2] 14.6 nM | [3] 14.7 nM | [4] 15.9 nM | [5] 25.8 nM | [6] 22.8 nM

O=C(c1ccccc1)c1ccc(O)cc1O
active: [1] 10 µM | [2] 2770 nM | [3] 4680 nM | [4] 3760 nM | [5] 5040 nM | [10] 2.31 µM | [6] 2730 nM
inactive: [7] | [8] | [9]
